# Records with an inconclusive call do not appear. Where a call stands in place of a potency, no number is given. Activity calls are given as the source filed them. Unless noted, calls come from the whole dose curve; as a rule, active = well fitted curve in the direction sought with a large enough effect; inconclusive = small, poorly fitted or top-dose-only effect, or another doubt; inactive = no such curve, though single readings can be large; an effect the other way counts as inactive or inconclusive. Bridge positions count the residues as written; N and C are the ends. Square brackets hold non-standard residues; d marks the D form. Peptide text beside a SMILES is read from it. hArg = N=C(N)NCCCC[C@H](N)C(=O)O; Mpa = O=C(O)CCS
# Assays:
# [1] = target: ATP-dependent 6-phosphofructokinase (Trypanosoma brucei brucei) (UniProt O15648); assay: qHTS Assay to Find Inhibitors of T. brucei phosphofructokinase: hit validation (AID 492961); note: potency is the fitted concentration of half-maximal effect
# ATP-dependent 6-phosphofructokinase (Trypanosoma brucei brucei), sequence (O15648 whole entry, looked up): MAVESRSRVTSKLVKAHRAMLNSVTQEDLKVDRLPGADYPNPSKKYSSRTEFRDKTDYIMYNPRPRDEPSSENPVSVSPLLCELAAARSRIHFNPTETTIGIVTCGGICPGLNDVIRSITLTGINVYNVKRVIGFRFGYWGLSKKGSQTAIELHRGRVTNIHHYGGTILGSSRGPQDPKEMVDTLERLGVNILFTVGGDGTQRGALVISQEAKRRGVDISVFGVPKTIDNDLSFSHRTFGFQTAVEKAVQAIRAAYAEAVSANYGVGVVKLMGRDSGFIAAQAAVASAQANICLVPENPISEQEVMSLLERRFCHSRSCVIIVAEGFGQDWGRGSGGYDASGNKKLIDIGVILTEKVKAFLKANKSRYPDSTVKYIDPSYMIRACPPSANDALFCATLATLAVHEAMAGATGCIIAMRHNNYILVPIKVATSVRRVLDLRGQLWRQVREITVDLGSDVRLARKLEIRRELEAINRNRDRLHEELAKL
# Procedure, shortened: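 Percent activity derived from corrected luminescence, normalized between 0x and 1x enzyme controls, then fitted to concentration-response curves. Conditions: 1.25 nM PFK, 0.1 mM ATP, 0.5 mM F6P, 45 min RT.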
# [2] = target: Thyrotropin-releasing hormone receptor (Homo sapiens) (UniProt P34981); assay: qHTS for Small Molecule Agonists and Allosteric Enhancers of Human TRH Receptor: Validation Screen for Agonists (AID 493127;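 active = calcium activation more than 3 SD above the typical response in the agonist read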;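 note: intracellular calcium rise by fluo-8 fluorescence before TRH EC20 addition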); conditions: TRH receptor agonist cell assay; at 2 µM; stronger effect = higher value
# Thyrotropin-releasing hormone receptor (Homo sapiens), sequence (P34981 whole entry, looked up): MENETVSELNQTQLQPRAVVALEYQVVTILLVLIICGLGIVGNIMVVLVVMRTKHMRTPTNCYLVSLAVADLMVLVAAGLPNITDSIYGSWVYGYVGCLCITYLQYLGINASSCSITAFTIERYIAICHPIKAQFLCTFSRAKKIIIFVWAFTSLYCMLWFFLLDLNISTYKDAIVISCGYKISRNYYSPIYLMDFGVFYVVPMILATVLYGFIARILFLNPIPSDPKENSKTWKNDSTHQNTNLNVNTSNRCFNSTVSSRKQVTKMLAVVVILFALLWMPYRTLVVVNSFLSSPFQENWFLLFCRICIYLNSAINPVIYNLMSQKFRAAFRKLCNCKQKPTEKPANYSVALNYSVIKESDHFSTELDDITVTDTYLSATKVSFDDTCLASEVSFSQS
# Procedure, shortened: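 Compound-evoked intracellular calcium release in fluo-8-loaded TRHR cells, read kinetically on FDSS (Ex 480/Em 530, 1 s/cycle) after 23 nL pintool transfer. Agonist phase preceded 10 nM TRH EC20 addition.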
# [3] = target: Galactokinase (Homo sapiens) (UniProt P51570); assay: qHTS Validation Assay for Inhibitors of Human Galactokinase (GALK) (AID 493189)
# Galactokinase (Homo sapiens), sequence (P51570 whole entry, looked up): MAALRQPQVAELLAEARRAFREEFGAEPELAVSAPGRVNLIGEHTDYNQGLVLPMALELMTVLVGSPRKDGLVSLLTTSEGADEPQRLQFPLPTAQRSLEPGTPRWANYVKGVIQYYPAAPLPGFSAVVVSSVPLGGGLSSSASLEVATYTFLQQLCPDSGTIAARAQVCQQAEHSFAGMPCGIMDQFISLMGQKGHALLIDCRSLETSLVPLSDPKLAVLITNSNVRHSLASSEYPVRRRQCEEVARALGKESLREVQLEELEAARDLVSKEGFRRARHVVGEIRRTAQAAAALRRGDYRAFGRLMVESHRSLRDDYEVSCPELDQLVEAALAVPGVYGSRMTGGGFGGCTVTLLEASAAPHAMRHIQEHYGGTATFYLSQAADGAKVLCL
# Procedure, shortened: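 5 nM GALK / 100 uM galactose / 35 uM ATP, 20 mM HEPES pH8.0, 5 mM MgCl2, 60 mM NaCl, 1 mM DTT, 0.01% BSA (final). RT 1 h; Kinase-Glo Plus luminescence.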
# [4] = Validation screen for small molecules that induce DNA re-replication in SW480 colon adenocarcinoma cells (AID 504364)
# Procedure, shortened: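 Image-based DNA content read-out: Hoechst stain 40 min, total nuclear fluorescence intensity (ex 405 nm, em 500-530 nm) after 48 h compound exposure of 250 SW480 cells/well at 37 C, 5% CO2, versus DMSO vehicle.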
# [5] = Validation screen for small molecules that induce genotoxicity in human embryonic kidney (HEK293T) cells expressing luciferase-tagged ELG1 (AID 493106)
# Procedure, shortened: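 ELG1-luciferase reporter readout (ONE-Glo, 30 min, room temperature) after 16 hr compound treatment at 37 °C of HEK293T cells at 2,000 per well. Rising luminescence flags genotoxic stress.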
# [6] = target: ATPase family AAA domain-containing protein 5 (Homo sapiens) (UniProt Q96QE3); assay: Validation screen for small molecules that inhibit ELG1-dependent DNA repair in human embryonic kidney (HEK293T) cells expressing luciferase-tagged ELG1 (AID 493107); note: nearly all actives have a fitted effect of over 70% in size; note: potency is the fitted concentration of half-maximal effect
# ATPase family AAA domain-containing protein 5 (Homo sapiens), sequence (Q96QE3 whole entry, looked up, the tested form may be a part): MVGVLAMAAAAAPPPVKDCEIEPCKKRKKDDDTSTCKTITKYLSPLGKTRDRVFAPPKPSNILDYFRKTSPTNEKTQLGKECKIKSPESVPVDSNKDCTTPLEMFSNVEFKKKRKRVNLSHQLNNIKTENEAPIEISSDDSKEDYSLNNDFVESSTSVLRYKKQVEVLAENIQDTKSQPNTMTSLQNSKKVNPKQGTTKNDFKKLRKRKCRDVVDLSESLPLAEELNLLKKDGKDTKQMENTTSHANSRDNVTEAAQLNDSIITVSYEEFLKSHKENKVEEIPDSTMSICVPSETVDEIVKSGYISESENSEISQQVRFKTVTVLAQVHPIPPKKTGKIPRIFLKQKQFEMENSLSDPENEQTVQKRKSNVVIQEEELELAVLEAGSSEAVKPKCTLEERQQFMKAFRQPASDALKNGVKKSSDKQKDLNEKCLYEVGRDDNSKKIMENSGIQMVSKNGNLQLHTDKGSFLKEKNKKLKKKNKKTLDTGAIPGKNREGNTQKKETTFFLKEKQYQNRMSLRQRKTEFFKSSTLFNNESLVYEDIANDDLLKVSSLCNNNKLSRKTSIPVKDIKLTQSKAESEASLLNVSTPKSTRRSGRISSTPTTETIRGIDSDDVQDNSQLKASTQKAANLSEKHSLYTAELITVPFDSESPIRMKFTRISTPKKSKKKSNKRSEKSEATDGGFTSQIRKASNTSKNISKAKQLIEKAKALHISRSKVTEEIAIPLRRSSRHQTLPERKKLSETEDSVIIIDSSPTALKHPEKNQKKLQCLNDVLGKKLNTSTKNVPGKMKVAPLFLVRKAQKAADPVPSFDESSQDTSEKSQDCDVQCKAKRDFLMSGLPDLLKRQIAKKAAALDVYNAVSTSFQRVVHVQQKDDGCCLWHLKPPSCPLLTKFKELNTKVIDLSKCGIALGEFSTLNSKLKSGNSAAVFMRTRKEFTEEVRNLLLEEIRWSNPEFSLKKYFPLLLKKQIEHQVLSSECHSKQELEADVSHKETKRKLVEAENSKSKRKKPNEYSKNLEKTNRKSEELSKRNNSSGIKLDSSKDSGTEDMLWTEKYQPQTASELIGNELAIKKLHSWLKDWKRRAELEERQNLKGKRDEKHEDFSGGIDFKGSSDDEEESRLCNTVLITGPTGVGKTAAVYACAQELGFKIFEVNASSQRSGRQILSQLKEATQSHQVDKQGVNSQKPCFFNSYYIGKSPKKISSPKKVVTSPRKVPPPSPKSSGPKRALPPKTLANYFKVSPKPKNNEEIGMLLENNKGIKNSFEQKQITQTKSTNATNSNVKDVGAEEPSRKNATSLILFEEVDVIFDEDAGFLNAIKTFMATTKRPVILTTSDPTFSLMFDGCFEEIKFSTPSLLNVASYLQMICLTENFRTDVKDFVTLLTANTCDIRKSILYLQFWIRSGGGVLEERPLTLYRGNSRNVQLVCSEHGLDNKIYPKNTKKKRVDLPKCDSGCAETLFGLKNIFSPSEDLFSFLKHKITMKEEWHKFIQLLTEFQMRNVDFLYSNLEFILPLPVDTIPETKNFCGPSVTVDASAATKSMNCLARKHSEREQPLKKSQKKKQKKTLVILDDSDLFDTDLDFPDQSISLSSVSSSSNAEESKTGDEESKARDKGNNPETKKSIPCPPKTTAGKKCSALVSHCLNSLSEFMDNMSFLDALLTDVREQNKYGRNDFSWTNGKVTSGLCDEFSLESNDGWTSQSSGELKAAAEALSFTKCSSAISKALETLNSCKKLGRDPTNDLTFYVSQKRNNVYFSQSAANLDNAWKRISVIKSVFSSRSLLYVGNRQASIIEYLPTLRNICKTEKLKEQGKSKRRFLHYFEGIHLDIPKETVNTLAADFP
# Procedure, shortened: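 Luciferase read-out, ONE-Glo, 30 min at room temperature, follows 16 h co-exposure at 37 C of compound and the DNA-damaging agent 5-fluorouridine. Cells: HEK293T with ELG1-luciferase fusion, 2,000 per well, DMSO as vehicle.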
# [7] = Nrf2 qHTS screen for inhibitors: Validation (AID 493153; active = well fitted inhibition curve with a large enough effect in the main read-out, with a control signal flat, not every such curve was filed as active); conditions: viability change: measured here: cytotoxicity max response
# Procedure, shortened: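 Concentration-response on A549 ARE_Fluc reporter cells exposed 18-24 h at 37 C, 5% CO2. Cytotoxicity read first by CellTiter-Fluor fluorescence (Ex 405/Em 525), then Nrf2 inhibition by BugLite luminescence after 15 min.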
# [8] = target: Peptidyl-prolyl cis-trans isomerase NIMA-interacting 1 (Homo sapiens) (UniProt Q13526); assay: qHTS Validation Assay to Find Inhibitors of Pin1 (AID 504536; active = well fitted inhibition curve with a large enough effect in the polarisation, with a control signal flat, not every such curve was filed as active; the % refers to the polarisation)
# Peptidyl-prolyl cis-trans isomerase NIMA-interacting 1 (Homo sapiens), sequence (Q13526 whole entry, looked up): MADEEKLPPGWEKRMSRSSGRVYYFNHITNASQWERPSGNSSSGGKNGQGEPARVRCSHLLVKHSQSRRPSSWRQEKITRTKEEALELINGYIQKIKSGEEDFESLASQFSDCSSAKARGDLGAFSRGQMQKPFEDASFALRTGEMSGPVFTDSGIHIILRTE
# Procedure, shortened: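 Fluorescence polarization competition: compounds (titration) displace HiFluor-488-labeled Pin1-1b peptide from Pin1 (0.3 uM final) in pH 7.5 HEPES buffer with DTT, 10 min at room temperature; %Activity normalized to no-enzyme wells, curves fitted.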
# [9] = target: Phosphoglycerate kinase, glycosomal (Trypanosoma brucei brucei) (UniProt P07378); assay: qHTS Validation Assay to Find Inhibitors of Phosphoglycerate Kinase (AID 504547)
# Phosphoglycerate kinase, glycosomal (Trypanosoma brucei brucei), sequence (P07378 whole entry, looked up): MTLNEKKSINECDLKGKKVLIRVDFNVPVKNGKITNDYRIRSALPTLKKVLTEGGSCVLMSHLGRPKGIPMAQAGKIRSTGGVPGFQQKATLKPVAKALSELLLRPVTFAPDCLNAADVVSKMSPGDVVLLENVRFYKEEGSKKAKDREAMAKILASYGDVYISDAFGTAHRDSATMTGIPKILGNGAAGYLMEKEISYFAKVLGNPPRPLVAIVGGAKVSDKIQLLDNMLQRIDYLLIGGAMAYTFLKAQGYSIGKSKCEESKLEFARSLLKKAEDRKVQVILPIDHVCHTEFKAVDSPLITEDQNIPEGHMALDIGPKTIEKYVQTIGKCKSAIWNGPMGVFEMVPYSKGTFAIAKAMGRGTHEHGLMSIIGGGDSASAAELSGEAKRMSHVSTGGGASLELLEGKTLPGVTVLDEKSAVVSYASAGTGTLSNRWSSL
# Procedure, shortened: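 In TEA buffer (100mM, pH 7.6) containing 5mM MgCl2 and 0.01% Tween-20, the GAPDH-coupled PGK reaction proceeded for 60 minutes at room temperature before a single luminescence reading using Kinase-Glo Plus.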
# [10] = qHTS for Inhibitors of Cell Surface uPA Generation: Validation Assay (AID 493164);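 note: RAW 264.7 macrophage cells exposed to compound for 18 h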
# Procedure, shortened: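 ATP-Lite luminescence read-out: ATP remains high when uPA activity-dependent LF translocation into the cytoplasm is blocked. RAW 264.7 cells, 18 h compound exposure at 37 C; 7-point titration, 2.45 nM to 38.3 uM final.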
compound,measurement,setting,value
CCNc1nc(Cl)nc(NCC)n1,Potency,[1],inactive
C[C@H]1C(=O)O[C@@H]2CCN3CC=C(COC(=O)[C@](C)(O)[C@]1(C)O)[C@H]23,Potency,[1],inactive
CNC(=O)Oc1cccc2ccccc12,Potency,[1],inactive
C=CCOC(Cn1ccnc1)c1ccc(Cl)cc1Cl (stereo not drawn),Potency,[1],inactive
CN1C(=O)[C@@H](NC(=O)c2cc3ccccc3[nH]2)N=C(c2ccccc2)c2ccccc21,Potency,[1],inactive
Clc1ccc(CO/N=C(\Cn2ccnc2)c2ccc(Cl)cc2Cl)c(Cl)c1,Potency,[1],inactive
CCS(=O)(=O)C(C)(C)S(=O)(=O)CC,Potency,[1],inactive
C[C@]12CC[C@H]3[C@@H](CC=C4C[C@@H](O)CC[C@@]43C)[C@@H]1CC[C@@H]2O,Potency,[1],inactive
CCN(Cc1ccc(Cl)nc1)/C(=C/[N+](=O)[O-])NC,Potency,[1],inactive
Oc1c(Br)cc(Br)cc1Br,Potency,[1],inactive
NCc1cccnc1,Potency,[1],inactive
CCOC(=O)NC(O)C(Cl)(Cl)Cl (stereo not drawn),Potency,[1],inactive
CC[n+]1c(-c2ccccc2)c2cc(N)ccc2c2ccc(N)cc21,Potency,[1],inactive
Cc1ccc(N=CN(C)C=Nc2ccc(C)cc2C)c(C)c1,Potency,[1],inactive
CNC(=O)NC(O)C(Cl)(Cl)Cl (stereo not drawn),Potency,[1],inactive
C[N+](C)(C)CCOC(=O)C(O)(c1ccccc1)c1ccccc1,Potency,[1],inactive
CCC1(CC)C(=O)NC(=O)NC1=O,Potency,[1],inactive
CC(C)(O)C(Cl)(Cl)Cl,Potency,[1],inactive
O=C1NCN(c2ccccc2)C12CCN(CCCOc1ccc(F)cc1)CC2,Potency,[1],inactive
CN1CCc2cc(Cl)c(O)cc2[C@H]2c3ccccc3CC[C@@H]21,Potency,[1],inactive
C[N+]1(CCC(C(N)=O)(c2ccccc2)c2ccccc2)CCCCC1,Potency,[1],inactive
C[C@]12C=CC(=O)C=C1CC[C@@H]1[C@@H]2CC[C@@]2(C)[C@H]1CC[C@]2(C)O,Potency,[1],inactive
CCNC(=O)NCc1cccc(Cl)c1,Potency,[1],15.8 µM (active)
ClC1=C(Cl)C2(Cl)C(CBr)CC1(Cl)C2(Cl)Cl (stereo not drawn),Potency,[1],inactive
CC(C)(C)OC(=O)c1ncn2c1[C@@H]1CCCN1C(=O)c1c(Br)cccc1-2,Potency,[1],inactive
Cc1ncc2n1-c1ccc(Cl)cc1C(c1ccccc1F)=NC2,Potency,[1],inactive
Cc1c(Cl)c(=O)oc2cc(OP(=O)(OCCCl)OCCCl)ccc12,Potency,[1],inactive
CCC1(c2ccccc2)CCC(=O)NC1=O (stereo not drawn),Potency,[1],inactive
NC(=O)[C@@H]1CSSCCC(=O)N[C@@H](CCCCN=C(N)N)C(=O)NCC(=O)N[C@@H](CC(=O)O)C(=O)N[C@@H](Cc2c[nH]c3ccccc23)C(=O)N2CCC[C@H]2C(=O)N1 ([Mpa][hArg]GDWPC-NH2; disulfide 1-7),Potency,[1],inactive
CCN(CC)CCOC(=O)C(C)(c1ccccc1)c1ccccc1,Potency,[1],inactive
N#Cc1nn(-c2c(Cl)cc(C(F)(F)F)cc2Cl)c(N)c1S(=O)C(F)(F)F (stereo not drawn),Potency,[1],inactive
O=C(NC(=O)c1c(F)cccc1F)Nc1cc(Cl)c(OC(F)(F)C(F)C(F)(F)F)cc1Cl (stereo not drawn),Potency,[1],inactive
c1ccc2nc(N3CCNCC3)ccc2c1,activation,[2],-0.562% (inactive)
same,outcome,[3],inactive
same,outcome,[4],inactive
NC(=O)OCCCc1ccccc1,Potency,[1],inactive
COc1ccc(C(=O)N2CCCC2=O)cc1,outcome,[5],inactive
same,Potency,[6],inactive
same,activation,[2],0.812% (inactive)
same,outcome,[7],inactive
same,viability change,[7],-4.73%
same,outcome,[3],inactive
same,outcome,[4],inactive
same,outcome,[8],inactive
same,outcome,[9],inactive
CC(C)NCC(O)c1ccc(N)c(C#N)c1 (stereo not drawn),Potency,[1],inactive
CCC(=O)O[C@H]1CC[C@H]2[C@@H]3CCC4=CC(=O)CC[C@]4(C)[C@H]3CC[C@]12C,Potency,[1],inactive
COC(=O)C1=C(C)NC(C)=C(C(=O)OC)C1c1ccccc1[N+](=O)[O-],Potency,[6],18.3 µM (active)
COCC(=O)N(c1c(C)cccc1C)C(C)C(=O)OC (stereo not drawn),Potency,[1],inactive
C#C[C@]1(O)CC[C@H]2[C@@H]3CCC4=CC(=O)CCC4=C3C=C[C@@]21CC,Potency,[1],inactive
OC(c1ccccc1)(c1ccccc1)C1CCNCC1,Potency,[1],inactive
CC(C)C(Br)C(=O)NC(N)=O (stereo not drawn),Potency,[1],inactive
O=c1n(Cl)c(=O)n(Cl)c(=O)n1Cl,Potency,[1],inactive
CC(C)[N+](C)(CCC(C(N)=O)(c1ccccc1)c1ccccc1)C(C)C,Potency,[1],inactive
O=C(O)c1nn(Cc2ccc(Cl)cc2Cl)c2ccccc12,Potency,[1],inactive
same,outcome,[5],inactive
same,Potency,[6],inactive
same,activation,[2],0.438% (inactive)
same,outcome,[10],inactive
same,outcome,[3],inactive
same,outcome,[4],inactive
same,outcome,[8],inactive
same,outcome,[9],inactive
NC(=O)CN1CCCC1=O,Potency,[1],inactive
same,outcome,[5],inactive
same,Potency,[6],inactive
same,activation,[2],-0.312% (inactive)
same,outcome,[7],inactive
same,viability change,[7],-6.84%
same,outcome,[10],inactive
same,outcome,[3],inactive
same,outcome,[4],inactive
same,outcome,[8],inactive
same,outcome,[9],inactive
CCCCCCCCCCCC[N+](C)(C)CCOc1ccccc1,Potency,[1],inactive
CN1C[C@@H](NS(=O)(=O)N(C)C)C[C@@H]2c3cccc4c3c(cn4C)C[C@H]21,Potency,[1],inactive
O=C(CCCN1CCC(n2c(=O)[nH]c3ccccc32)CC1)c1ccc(F)cc1,Potency,[1],inactive
CC[C@H]1CN2CCc3cc(OC)c(OC)cc3[C@@H]2C[C@@H]1C[C@H]1NCCc2cc(OC)c(OC)cc21,outcome,[5],inactive
same,Potency,[6],0.259 µM (active)
COc1ccc(CN2CCNCC2)c(OC)c1OC,Potency,[1],inactive
CC(N)C(=O)OC(C)(C)Cc1ccc(Cl)cc1 (stereo not drawn),outcome,[3],inactive
same,outcome,[4],inactive
Oc1ccc2[nH]cc(CCCCN3CC=C(c4ccccc4)CC3)c2c1,Potency,[1],inactive
COP(=S)(OC)Oc1ccc(Sc2ccc(OP(=S)(OC)OC)cc2)cc1,Potency,[1],inactive
COP(=O)(OC)OC=C(Cl)Cl,Potency,[1],inactive
CC(Cc1ccccc1)NCc1ccccc1Cl (stereo not drawn),Potency,[1],inactive
c1cc2c(c(N3CCNCC3)c1)OCCO2,Potency,[1],inactive
CC[C@]1(O)CC[C@H]2[C@@H]3CCC4=CCCC[C@@H]4[C@H]3CC[C@@]21C,Potency,[1],inactive
CCCCCCCCC(=O)NCc1ccc(O)c(OC)c1,outcome,[3],inactive
same,outcome,[4],inactive
C[C@]12Cc3nonc3C[C@@H]1CC[C@@H]1[C@@H]2CC[C@@]2(C)[C@H]1CC[C@]2(C)O,Potency,[1],inactive
CN1C(=O)CN=C(c2ccccc2)c2cc([N+](=O)[O-])ccc21,Potency,[1],inactive
COC(=O)C1=CCCN(C)C1,outcome,[5],inactive
same,Potency,[6],inactive
same,outcome,[7],inactive
same,viability change,[7],-1.14%
same,outcome,[10],inactive
same,outcome,[3],inactive
same,outcome,[4],inactive
same,outcome,[8],inactive
same,outcome,[9],inactive
Nc1ccc(N)cc1,Potency,[1],inactive
OC(O)C(Cl)(Cl)Cl,Potency,[1],inactive
